PTAP TSG101 blk – blocks PTAP/TSG101 interaction to inhibit HIV-1 budding | Potency, µM (highest dose often 115 µM), actives largely listed as inhibitors | 340,000 tested, under 10 active | Q99816 | Fluorescence polarization, FITC-PTAP peptide / Tsg101 binding; active = well fitted inhibition curve with a large enough effect in the main read-out, with a control signal flat, not every such curve was filed as active; inconclusive = small, poorly fitted or top-dose-only effect, or effect the other way, or a change in a side signal; inactive = no such curve, though single readings can be large or run the other way
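Fluorescence polarization binding of Tsg101 binding domain (10 uM final) to FITC-labeled PTAP peptide (50 nM final) in HEPES pH 7.5 buffer with NaCl, Tween 20, EDTA, TCEP. Compounds added before peptide; binding 20 min at RT.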
pAkt inh – inhibitors of Akt phosphorylation. activity change, % for hits at 50 µM. hit rate 0.32% among 360,000. Neuro2A IGF-stimulated pAkt S473 HTRF, 20 min; hits give low values; in the data active = activity change below about -80%; inconclusive = mostly about -51% to -80%
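Single-point screen (50 µM final compound) in Neuro2A cells stimulated 20 min with 6 nM IGF at 37 deg C. After lysis, Ser473-phosphorylated Akt read by HTRF (ex 330 nm, em 615/665 nm) as the 665/615 ratio.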
Vif-APOBEC3G blk – Vif-A3G binding inhibition; Q9HC16; HeLa A3G-eYFP + Vif (tagged APOBEC3G with the HIV-1 protein that degrades it), YFP fluorescence, overnight; Potency, µM (highest dose often 46.1 µM), hits mostly inhibitors; hit rate 0.076% among 410,000; note: nearly all actives have a fitted effect of over 60% in size
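Read-out is eYFP fluorescence (Ex 488/Em 500-530) from Vif-expressing HeLa A3G-eYFP cells; more signal means A3G escaped Vif-mediated degradation. Cells plated overnight, compound pinned in, incubated overnight at 37 deg C.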
S-ASM inh – blocks human secretory acid sphingomyelinase; P17405; placental ASM, HMU-PC fluorogenic substrate, 60 min; Potency, µM (series often up to 57.5 µM), actives largely listed as inhibitors; hit rate 0.006% among 340,000; AID 504937
Target sequence (P17405 47-631 limits assumed): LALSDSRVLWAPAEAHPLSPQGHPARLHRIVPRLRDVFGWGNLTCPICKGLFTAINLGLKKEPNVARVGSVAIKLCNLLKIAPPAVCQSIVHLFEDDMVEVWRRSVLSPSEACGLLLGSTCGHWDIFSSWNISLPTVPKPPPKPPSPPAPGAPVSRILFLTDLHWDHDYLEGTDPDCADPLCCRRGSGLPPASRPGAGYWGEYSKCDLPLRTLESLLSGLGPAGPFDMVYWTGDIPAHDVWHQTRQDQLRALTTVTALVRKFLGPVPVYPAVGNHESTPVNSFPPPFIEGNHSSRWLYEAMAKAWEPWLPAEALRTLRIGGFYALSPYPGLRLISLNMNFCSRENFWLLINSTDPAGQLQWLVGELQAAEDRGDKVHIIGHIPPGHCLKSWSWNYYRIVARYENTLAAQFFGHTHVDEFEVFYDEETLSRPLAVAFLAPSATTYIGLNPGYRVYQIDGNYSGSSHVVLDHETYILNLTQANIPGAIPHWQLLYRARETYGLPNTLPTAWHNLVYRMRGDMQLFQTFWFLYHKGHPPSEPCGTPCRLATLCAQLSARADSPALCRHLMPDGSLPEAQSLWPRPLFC
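Steps: dispense placental human ASM, pin compound, wait 10 min at room temperature, add HMU-PC0 substrate at 9 uM final, incubate 60 min at 37 °C, add stop solution raising pH to 10, read fluorescence.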
Vif-A3F inh – Vif-A3F binding inhibition; HeLa A3F-eYFP + Vif (tagged APOBEC3F with the HIV-1 protein that degrades it), YFP fluorescence increase; Potency, µM (doses to about 46.1 µM); hit rate 0.2% among 390,000; AID 602313; note: nearly all actives have a fitted effect of over 65% in size
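HeLa cells stably expressing A3F-eYFP plus Vif, plated and incubated overnight at 37 deg C, then exposed to compounds overnight at 37 deg C. Blocked degradation read as raised yellow fluorescence (Ex 488/Em 500-530).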
12-LOX inh – inhibitors of human 12S-lipoxygenase ALOX12; P18054; purified 12hLO, xylenol orange hydroperoxide absorbance; Potency, µM (highest dose often 108 µM), usual class: inhibitors; hit rate 1.1% among 580,000
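Purified human 12hLO (150 nM final) in 25 mM Hepes, 0.01% Triton X-100, pH 7.0 was preincubated 15 min at room temperature with compound. Then 40 uM arachidonic acid was added, 30 min. Hydroperoxide was read by Fe-XO absorbance ratio 573/405 nm.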
Numbers stand for hits; 0 = inactive; ? = inconclusive; - = not tested or not shown. This is a sample that favours compounds with a hit; in the whole collection about 1.4% have one here. Unless noted, calls come from the whole dose curve; as a rule, active = well fitted curve in the direction sought with a large enough effect; inconclusive = small, poorly fitted or top-dose-only effect, or another doubt; inactive = no such curve, though single readings can be large; an effect the other way counts as inactive or inconclusive.

SMILES | PTAP TSG101 blk | pAkt inh | Vif-APOBEC3G blk | S-ASM inh | Vif-A3F inh | 12-LOX inh
Cc1cc(C)c(NC(=O)CNC(=O)c2nccnc2N)c(C)c1 | - | - | - | - | - | 0
Nc1c(C(=O)N2CCOCC2)sc2nc(N3CCOCC3)c3c(c12)CCCC3 | 0 | 0 | 0 | 0 | 0 | 40µM
Fc1ccccc1CNc1nc(-c2cccnc2)nc2ccccc12 | 0 | 0 | 0 | 0 | 0 | ?
Cn1ccc2c(N3CCCCC3)cc3c(c21)C1CCC3C1 (stereo unspecified) | - | 0 | 0 | - | - | ?
COc1ccc(C2CC(=O)C=C(Nc3ccc(F)cc3F)C2)cc1 (stereo unspecified) | - | - | - | - | - | 0
COc1ccc(CCN2CCC(CNC(=O)c3cnn(-c4ccc(C)cc4)c3C3CCN(C(=O)OC(C)(C)C)CC3)CC2)cc1 | - | - | 0 | - | 0 | 40µM
CCOC(=O)/C=c1\s/c(=C\c2ccc(C#N)cc2)c(=O)n1CC(=O)NCc1ccco1 | 0 | 0 | 0 | 0 | 0 | 0
O=S(=O)(Nc1nc2ccccc2nc1-[n+]1ccccc1)c1ccc(Cl)cc1 | 0 | 0 | 0 | 0 | 0 | ?
CC(C)(C)c1[nH]ncc1[N+](=O)[O-] | 0 | 0 | 0 | 0 | 0 | 0
Cc1ccc(S(=O)(=O)NC2=NCN(CCOC(=O)c3ccccc3)CN2)cc1 | 0 | 0 | 0 | 0 | 0 | 0
CCc1ccc(-n2nc3cc(C)c(N)cc3n2)cc1 | 0 | 0 | 0 | 0 | 0 | 20µM
Cc1ccc(OCC(=O)NNC(=S)NC(=O)COc2ccccc2)cc1 | - | - | - | - | - | 11µM
Nc1cc(S(=O)(=O)Nc2ccccc2Cl)ccc1N1CCCCC1 | 0 | 0 | 0 | 0 | 0 | 28.2µM
Cc1ccc(S(=O)(=O)CCSc2nc(C)cc(C(F)(F)F)c2C#N)cc1 | ? | 0 | 11µM | 0 | ? | 0
O=C(CCCCCCCC(=O)NNC(=O)c1cccc(Cl)c1)NNC(=O)c1cccc(Cl)c1 | - | - | - | - | - | 0
Cc1ccc2nc(-c3sc4nc(C)ccc4c3N)[nH]c2c1 | 0 | 0 | 0 | 0 | 0 | 35µM
CN(C)C(=O)c1ccc(-c2nc(N3CCOCC3)c3ccccc3n2)cc1 | - | - | - | - | - | 45µM
NC1=NC[C@H](c2ccccc2)N1CCCCC1CCCCC1 | 0 | 0 | 0 | 0 | ? | ?
S=c1[nH]c(-c2ccccc2)cs1 | 0 | 0 | 0 | 0 | 0 | 2µM
COC(=O)[C@H]1[C@H]2C[C@@H]3c4[nH]c5cc(OC)ccc5c4CCN3C[C@H]2C[C@@H](OC(=O)c2cc(OC)c(OC)c(OC)c2)[C@@H]1OC | 0 | 0 | 0 | 0 | ? | 0
Cc1cccc(N2CCN(C(=S)NCCc3ccccc3)CC2)c1C | 0 | 0 | 0 | 0 | 0 | ?
Cc1ccsc1C(=O)N1CCCn2cc(-c3cccc(C#N)c3)nc21 | - | - | - | - | - | 0
CCOC(=O)Cc1c(C)c2c(C)nn(-c3ccccc3)c2oc1=O | 0 | -103% | 0 | 0 | 0 | 0
CCOC(=O)/C=c1/s/c(=C/c2ccc3cc(OC)ccc3c2)c(=O)n1CC(=O)NCC1CCCO1 (stereo unspecified) | ? | 0 | 0 | 0 | 7.08µM | 0
O=S(=O)(NCCN1CCOCC1)c1ccc(Cl)c(Cl)c1 | 0 | 0 | 0 | 0 | 0 | 0
SMILES | PTAP TSG101 blk | pAkt inh | Vif-APOBEC3G blk | S-ASM inh | Vif-A3F inh | 12-LOX inh
O=C(O)c1c2c(nc3ccccc13)/C(=C/c1ccccc1[N+](=O)[O-])CCC2 | 0 | 0 | 0 | 0 | 0 | ?
NC(=O)C(NC(=O)c1cc(-c2ccccc2)n[nH]1)c1ccccc1 (stereo unspecified) | - | - | - | - | - | 0
O=C(Nc1ccc2[nH]c(=S)sc2c1)Nc1ccccc1F | 0 | 0 | 0 | 0 | 0 | 14µM
FC(F)(F)c1ccc(=S)[nH]c1 | - | - | - | - | - | 5µM
O=C(O)c1ccc(N/N=C/C(Br)=C/c2ccccc2)cc1 | 0 | 0 | ? | 0 | 0 | 40µM
COC(=O)c1cnc(NC(=O)Cc2ccc(-c3ccccc3)cc2)s1 | - | - | - | - | - | 0
Cc1cc2cc(NS(=O)(=O)c3ccc4ccccc4c3)ccc2[nH]1 | - | - | - | - | - | 10µM
N#Cc1ccc(-c2nc(C3CC(=O)N(c4ccc(F)cc4)C3)no2)cc1 (stereo unspecified) | - | - | - | - | - | 10µM
COc1ccc(C)cc1NC(=O)CCS(=O)(=O)c1cc2c3c(c1)CCN3C(=O)CC2 | - | - | 0 | - | 0 | 18µM
N#Cc1ccc(-c2nc(C3CC(=O)N(c4ccc(Cl)cc4)C3)no2)cc1 (stereo unspecified) | - | - | - | - | - | 13µM
